Laboratory results as given in the supplement of paper PMC10981050.
“And” between values parts separate entries of the source, which are not always exact repeats. Equal values may be shown once.

Experiments:
Experiment in all cases: cell viability relative to vehicle control; higher = less cytotoxic
Conditions in all cases: 10 µM
[1] = system: K562
Procedure, shortened: (§1)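 Each screen used CRISPR-edited mutant and wild-type clones from four leukaemia lines. Compounds were acoustically dispensed at a single 10 µM dose, and CellTiter-Glo luminescence was read after 48 h with the supernatant first removed. Viability was analysed in Genedata Screener and given as percent of the on-plate vehicle control.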

[2] = system: MARIMO
Procedure, shortened: as §1

[3] = system: MOLM14
Procedure, shortened: as §1

[4] = system: OCI-AML2
Procedure, shortened: as §1

CC(=O)O[C@]1(C(C)=O)CC[C@H]2[C@@H]3CCC4=CC(=O)CCC4=C3[C@@H](c3ccc(N(C)C)cc3)C[C@@]21C [Ulipristal acetate] was tested, and the cell viability ([1]; SRSF2 genotype: SRSF2 P95H/wt) was 91% and 94.2%, the cell viability ([1]; SRSF2 genotype: SRSF2 wt/wt) was 86.7% and the cell viability ([2]; SRSF2 genotype: SRSF2 P95H/wt) was 81.7%. The cell viability ([2]; SRSF2 genotype: SRSF2 wt/wt) was 95.2%, the cell viability ([3]; SRSF2 genotype: SRSF2 P95H/wt) was 82.3% and the cell viability ([3]; SRSF2 genotype: SRSF2 wt/wt) was 93.6%. For the same molecule, the cell viability ([4]; SRSF2 genotype: P95H/wt) was 84.6% and the cell viability ([4]; SRSF2 genotype: wt/wt) was 89.5%.
In the case of CC1(C)CCC[C@](C)([C@H]2CC[C@]3(C)[C@@H]2[C@H](O)C[C@@H]2[C@@]4(C)CC[C@H](O)C(C)(C)[C@@H]4[C@@H](O)C[C@]23C)O1 [Panaxatriol], the cell viability ([1]; SRSF2 genotype: SRSF2 P95H/wt) is reported as 105% and 99.1%, the cell viability ([1]; SRSF2 genotype: SRSF2 wt/wt) is reported as 97.5% and the cell viability ([2]; SRSF2 genotype: SRSF2 P95H/wt) is reported as 103%. For the same molecule, the cell viability ([2]; SRSF2 genotype: SRSF2 wt/wt) was 105%, the cell viability ([3]; SRSF2 genotype: SRSF2 P95H/wt) was 98.6% and the cell viability ([3]; SRSF2 genotype: SRSF2 wt/wt) was 103%. For the same molecule, the cell viability ([4]; SRSF2 genotype: P95H/wt) was 102% and the cell viability ([4]; SRSF2 genotype: wt/wt) was 109%.
In the case of O=C(O)c1ccc(O)cc1 [4-Hydroxybenzoic acid], the cell viability ([1]; SRSF2 genotype: SRSF2 P95H/wt) is reported as 93.3% and 100%, the cell viability ([1]; SRSF2 genotype: SRSF2 wt/wt) is reported as 98.8% and the cell viability ([2]; SRSF2 genotype: SRSF2 P95H/wt) is reported as 93.4%. The cell viability ([2]; SRSF2 genotype: SRSF2 wt/wt) was 97.5%, the cell viability ([3]; SRSF2 genotype: SRSF2 P95H/wt) was 98.4% and the cell viability ([3]; SRSF2 genotype: SRSF2 wt/wt) was 99.5%. It also gave a cell viability ([4]; SRSF2 genotype: P95H/wt) of 87% and a cell viability ([4]; SRSF2 genotype: wt/wt) of 102%.
With CCCCCCCCCC(C)=O [Methylnonylketone] the cell viability ([1]; SRSF2 genotype: SRSF2 P95H/wt) was 93.2% and 96.8%, the cell viability ([1]; SRSF2 genotype: SRSF2 wt/wt) was 96.3% and the cell viability ([2]; SRSF2 genotype: SRSF2 P95H/wt) was 96.2%. The cell viability ([2]; SRSF2 genotype: SRSF2 wt/wt) was 101%, the cell viability ([3]; SRSF2 genotype: SRSF2 P95H/wt) was 97.7% and the cell viability ([3]; SRSF2 genotype: SRSF2 wt/wt) was 99.7%. It also gave a cell viability ([4]; SRSF2 genotype: P95H/wt) of 99.5% and a cell viability ([4]; SRSF2 genotype: wt/wt) of 97.2%.
With O=C(Nc1ccc(OC(F)(F)F)cc1)c1sccc1NCc1ccnc2ccccc12 the cell viability ([1]; SRSF2 genotype: SRSF2 P95H/wt) was 44.9% and 48.7%, the cell viability ([1]; SRSF2 genotype: SRSF2 wt/wt) was 43.4% and the cell viability ([2]; SRSF2 genotype: SRSF2 P95H/wt) was 49.2%. It also gave a cell viability ([2]; SRSF2 genotype: SRSF2 wt/wt) of 42.3%, a cell viability ([3]; SRSF2 genotype: SRSF2 P95H/wt) of 39% and a cell viability ([3]; SRSF2 genotype: SRSF2 wt/wt) of 29.1%. The cell viability ([4]; SRSF2 genotype: P95H/wt) was 24% and the cell viability ([4]; SRSF2 genotype: wt/wt) was 27.2%.
In the case of Cc1[nH]nc2ccc(-c3cncc(OC[C@@H](N)Cc4ccccc4)c3)cc12, the cell viability ([1]; SRSF2 genotype: SRSF2 P95H/wt) is reported as 31.9% and 28.5%, the cell viability ([1]; SRSF2 genotype: SRSF2 wt/wt) is reported as 26.3% and the cell viability ([2]; SRSF2 genotype: SRSF2 P95H/wt) is reported as 7.82%. It also gave a cell viability ([2]; SRSF2 genotype: SRSF2 wt/wt) of 5.76%, a cell viability ([3]; SRSF2 genotype: SRSF2 P95H/wt) of 0.2% and a cell viability ([3]; SRSF2 genotype: SRSF2 wt/wt) of 0.05%. It also gave a cell viability ([4]; SRSF2 genotype: P95H/wt) of 0.26% and a cell viability ([4]; SRSF2 genotype: wt/wt) of 6.55%.
C=CC(=O)Nc1cccc(Nc2nc(Nc3ccc(Oc4ccnc(C(=O)NC)c4)cc3)ncc2F)c1 was tested, and the cell viability ([1]; SRSF2 genotype: SRSF2 P95H/wt) was 87.5% and 95.6%, the cell viability ([1]; SRSF2 genotype: SRSF2 wt/wt) was 85.1% and the cell viability ([2]; SRSF2 genotype: SRSF2 P95H/wt) was 83.4%. It also gave a cell viability ([2]; SRSF2 genotype: SRSF2 wt/wt) of 83.8%, a cell viability ([3]; SRSF2 genotype: SRSF2 P95H/wt) of 53.1% and a cell viability ([3]; SRSF2 genotype: SRSF2 wt/wt) of 53.4%. For the same molecule, the cell viability ([4]; SRSF2 genotype: P95H/wt) was 57.5% and the cell viability ([4]; SRSF2 genotype: wt/wt) was 63.8%.
With COc1nc(C)nc(Cl)c1NC1=NCCN1 [Moxonidine] the cell viability ([1]; SRSF2 genotype: SRSF2 P95H/wt) was 101% and 86.7%, the cell viability ([1]; SRSF2 genotype: SRSF2 wt/wt) was 84.3% and the cell viability ([2]; SRSF2 genotype: SRSF2 P95H/wt) was 87.2%. The cell viability ([2]; SRSF2 genotype: SRSF2 wt/wt) was 95.5%, the cell viability ([3]; SRSF2 genotype: SRSF2 P95H/wt) was 89.9% and the cell viability ([3]; SRSF2 genotype: SRSF2 wt/wt) was 94.8%. The cell viability ([4]; SRSF2 genotype: P95H/wt) was 97.5% and the cell viability ([4]; SRSF2 genotype: wt/wt) was 89.6%.
In the case of COc1c(N2C[C@@H]3CCCN[C@@H]3C2)c(F)cc2c(=O)c(C(=O)O)cn(C3CC3)c12 [Moxifloxacin], the cell viability ([1]; SRSF2 genotype: SRSF2 P95H/wt) is reported as 94.1% and 92.9%, the cell viability ([1]; SRSF2 genotype: SRSF2 wt/wt) is reported as 90.2% and the cell viability ([2]; SRSF2 genotype: SRSF2 P95H/wt) is reported as 93.9%. For the same molecule, the cell viability ([2]; SRSF2 genotype: SRSF2 wt/wt) was 99.8%, the cell viability ([3]; SRSF2 genotype: SRSF2 P95H/wt) was 95.3% and the cell viability ([3]; SRSF2 genotype: SRSF2 wt/wt) was 96.4%. The cell viability ([4]; SRSF2 genotype: P95H/wt) was 86.8% and the cell viability ([4]; SRSF2 genotype: wt/wt) was 90.4%.
